Experiments:
AAK1 = settings: concentration: 1 μM, replicates: in singlicate; n = 1
ABL1-nonphosphorylated = settings: concentration: 1 μM, replicates: in singlicate; n = 1
ABL1-phosphorylated = settings: concentration: 1 μM, replicates: in singlicate; n = 1
ABL2 = settings: concentration: 1 μM, replicates: in singlicate; n = 1
ACVR1B = settings: concentration: 1 μM, replicates: in singlicate; n = 1
ACVR1 = settings: concentration: 1 μM, replicates: in singlicate; n = 1
ACVR2A = settings: concentration: 1 μM, replicates: in singlicate; n = 1
ACVR2B = settings: concentration: 1 μM, replicates: in singlicate; n = 1
ACVRL1 = settings: concentration: 1 μM, replicates: in singlicate; n = 1
ADCK3 = test system: T1, ADCK3; settings: concentration: 1 μM, replicates: in singlicate; n = 1
T1 construct: gene CABC1

ADCK4 = settings: concentration: 1 μM, replicates: in singlicate; n = 1
AKT1 = settings: concentration: 1 μM, replicates: in singlicate; n = 1
AKT2 = settings: concentration: 1 μM, replicates: in singlicate; n = 1
AKT3 = settings: concentration: 1 μM, replicates: in singlicate; n = 1
YSK4 = test system: T2, YSK4
T2 construct: gene MAP3K19

p38-alpha = test system: T3, p38-alpha
T3 construct: gene MAPK14
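Wherever %Inh is given: KINOMEscan kinase panel screen.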
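Wherever Kd is given: kd values determined as follow-up on hits from a single-replicate KINOMEscan panel screen.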

Structure (SMILES)	%Inh (AAK1)	%Inh (ABL1-nonphosphorylated)	%Inh (ABL1-phosphorylated)	%Inh (ABL2)	%Inh (ACVR1B)	%Inh (ACVR1)	%Inh (ACVR2A)	%Inh (ACVR2B)	%Inh (ACVRL1)	%Inh (ADCK3)	%Inh (ADCK4)	%Inh (AKT1)	%Inh (AKT2)	%Inh (AKT3)	Kd (YSK4)	Kd (ZAK)	Kd (p38-alpha)
C[C@@H]1CC[C@H](C(=O)NC2CCCCC2)CN1c1cc(-c2ccc3c(N)n[nH]c3c2)nc(N)n1 [GSK2291363]	55%	5%	0%	20%	0%	0%	0%	0%	0%	22%	49%	0%	11%	0%	–	–	–
O=C(Nc1n[nH]c2nc(-c3ccccc3)c(Cl)cc12)C1CC1 [SB-734909]	28%	76%	57%	0%	7%	0%	7%	8%	0%	0%	0%	0%	0%	0%	7700 nM	–	–
CN(C)c1cc(-c2ccc3c(N)n[nH]c3c2)nc(N)n1 [GSK2219329]	10%	0%	0%	0%	0%	0%	0%	1%	0%	9%	23%	0%	0%	0%	–	> 10000 nM	–
COc1ccc(Nc2nccc(N3CCC(NS(=O)(=O)c4ccc(NC(C)=O)cc4)C3)n2)cc1 (centres unmarked) [GSK1379729]	0%	0%	0%	20%	3%	34%	32%	22%	8%	9%	38%	0%	7%	0%	–	–	> 10000 nM
Cl.c1ccc(Cn2cnc3cc(Nc4ncnc5ccccc45)ccc32)cc1 [GW272142]	5%	0%	0%	9%	0%	17%	0%	2%	0%	13%	34%	0%	3%	0%	–	–	–
Cc1ccc(-c2ccc3c(ccc4sc5c(c43)NC[C@@H](C)N=C5N(C)C)n2)cn1	0%	0%	0%	0%	0%	0%	0%	0%	12%	0%	0%	0%	0%	0%	–	–	–
CC(C)(C)c1ccc(C(=O)Nc2cn3cc(-c4ccccc4)ccc3n2)cc1	0%	74%	55%	21%	0%	5%	0%	0%	5%	25%	0%	0%	0%	0%	–	–	–
OCCCNc1nccc(-c2c(-c3cccc(C(F)(F)F)c3)nn3cc(C(F)(F)F)ccc23)n1 [GW630813]	0%	0%	0%	0%	0%	0%	0%	0%	0%	68%	43%	0%	0%	0%	–	–	1300 nM
Cc1nc(N(C)[C@H]2CN(C(=O)CC#N)CC[C@H]2C)c2cc[nH]c2n1	0%	1%	2%	1%	8%	8%	15%	0%	5%	0%	0%	0%	1%	3%	–	–	–
Cc1nnc(-c2ccc(C)c(-c3ccc(C(=O)O)cc3)c2)o1 [GW608005]	0%	0%	0%	0%	0%	4%	0%	0%	0%	0%	0%	0%	6%	0%	–	–	–
COc1cc2nccc(Nc3cccc(Oc4ccccc4)c3)c2cc1OC.Cl [GW284543]	0%	0%	0%	15%	12%	0%	0%	0%	0%	32%	22%	0%	7%	0%	–	–	–
O=C(NCCNc1ccnc(Nc2ccc(F)cc2)n1)Nc1ccc2c(c1)OCO2 [GSK1379882]	20%	0%	0%	0%	0%	0%	0%	0%	0%	9%	23%	0%	0%	0%	–	> 10000 nM	–
Cc1c(Cn2c(C)nn3c(=O)cc(N4CCO[C@H](C)C4)nc23)cccc1C(F)(F)F [GSK2373690]	0%	0%	2%	24%	0%	2%	3%	0%	0%	22%	24%	0%	6%	28%	–	–	–
O=C(Nc1n[nH]c2cc(-c3ccccc3F)ccc12)C1CC1 [SB-733371]	9%	46%	21%	9%	1%	32%	38%	48%	0%	0%	0%	0%	0%	7%	200 nM	–	–
Nc1nc(-c2ccccc2F)c(-c2ccnc3ccccc23)s1 [GW560459]	12%	0%	0%	3%	0%	6%	0%	0%	0%	0%	22%	0%	0%	0%	–	–	240 nM
O=C(NCc1cccs1)c1cc(C(=O)c2c(Cl)cccc2Cl)c[nH]1 [GW823670]	0%	18%	27%	0%	12%	0%	0%	0%	5%	0%	0%	0%	0%	0%	–	–	–
COc1cc(Nc2nccc(N3CCC(NC(=O)C4COc5ccccc5O4)C3)n2)cc(OC)c1OC (centres unmarked) [GSK1379761]	66%	0%	0%	3%	0%	20%	22%	13%	0%	10%	65%	0%	9%	0%	–	–	–
CCS(=O)c1ccc(-c2coc3ccc(-c4nnc(C)o4)cc23)cc1 (centres unmarked)	0%	27%	0%	0%	0%	5%	0%	0%	6%	5%	0%	0%	0%	0%	–	–	–
COc1ccc(CNC(=O)NC2CCN(c3ccnc(Nc4ccc(F)cc4)n3)C2)cc1 (centres unmarked) [GSK1379706]	32%	0%	0%	2%	0%	49%	0%	5%	0%	29%	48%	0%	0%	0%	–	–	–
CCS(=O)(=O)c1ccc(OC)c(Nc2ncc(-c3ccc(F)cc3)o2)c1.Cl [GW591947]	4%	0%	0%	0%	0%	0%	0%	0%	0%	1%	15%	0%	0%	9%	–	–	–
CN1C(=O)C(Nc2cc(Cl)c(O)c(Cl)c2)=C(c2ccc(Cl)cc2)C1=O [SB-404321]	0%	30%	0%	0%	0%	0%	0%	0%	0%	3%	16%	0%	0%	0%	–	–	–
CCn1c(-c2nonc2N)nc2ccccc21 [SB-693162/GW549034]	29%	53%	27%	0%	1%	0%	0%	0%	0%	4%	0%	0%	1%	0%	10 nM	–	–
CCc1nc(-c2cccc(C)c2)c(-c2ccncc2)s1	0%	60%	11%	6%	20%	3%	5%	0%	5%	55%	0%	0%	0%	0%	–	–	–
Cn1c(=O)c(F)c(Nc2ccc(I)cc2F)c2c(=O)n(OC[C@H](O)CO)cnc21	10%	54%	41%	3%	0%	14%	29%	28%	1%	21%	0%	15%	0%	0%	–	–	–
Cc1cccc(-c2cc(-c3c[nH]nc3-c3ccccn3)ccn2)c1 [GW679395]	14%	68%	29%	48%	0%	0%	0%	3%	0%	3%	22%	0%	1%	0%	–	–	–
COC(=O)c1c(-c2ccccc2)c2cc(Br)ccc2c(=O)n1Cc1ccc(S(C)(=O)=O)cc1	27%	25%	9%	32%	0%	15%	0%	0%	0%	12%	8%	14%	28%	0%	–	–	–
O=c1cc(N2CCOCC2)nc2n(Cc3ccc(F)c(Cl)c3)ccn12 [GSK2297099]	24%	0%	0%	0%	0%	0%	0%	0%	0%	0%	11%	0%	13%	0%	–	–	–

Source: paper PMC5540273 (PLoS ONE, 2017)
